# Hits are enriched below; roughly 9.4% of the tested compounds scored in any of these assays.
# NPC1 prom act – activates the NPC1 promoter | 320,000 tested, 2.4% active | AID 485313 | Huh7 NPC1 promoter luciferase reporter, 24 h | Potency, µM (titrated, usually from 9.22 µM), most hits filed as activators; further: nearly all actives have a fitted effect of over 60% in size
#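 Quantitative HTS used a cell-based reporter: Huh7 cells stably bearing the NPC1 promoter upstream of luciferase were treated with compounds for 24 h, and promoter activation was read as luminescence.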
# Rab9 promoter act – activators of Rab9 promoter | AID 485297 | Huh7 Rab9 promoter-luciferase reporter, luminescence, 24 h | Potency, µM (top dose mostly 9.22 µM), most hits filed as activators | 320,000 tested, 2.8% active; further: nearly all actives have a fitted effect of over 60% in size
#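 Using Huh7 cells stably transfected with Rab9 promoter–luciferase, compounds were incubated 24 h at 37 °C, 5% CO2; luciferase luminescence was read 10 min after reagent addition.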
# ELG1 repair inh – inhibitors of ELG1-dependent DNA repair in HEK293T cells; HEK293T ELG1-luciferase reporter, luminescence, 16 h; DNA damage induced by 5-fluorouridine; 330,000 tested, 2.3% active; Potency, µM (titrated, usually from 46.1 µM), hits mostly inhibitors; AID 504467; further: nearly all actives have a fitted effect of over 55% in size
#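 HEK293T cells expressing luciferase-tagged ELG1 (2,000/well) received 5-Fluorouridine plus compound or DMSO for 16 hr at 37 °C. Luciferase was read by ONE-Glo luminescence after 30 min at room temperature.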
# ELG1 genotox – inducers of genotoxicity in HEK293T ELG1-luciferase cells; HEK293T ELG1-luciferase reporter, luminescence, 16 h; 330,000 tested, 1.3% active; Potency, µM (titrated, usually from 46 µM), hits mostly activators; further: nearly all actives have a fitted effect of over 60% in size
#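 ELG1-luciferase HEK293T cells, 2,000/well; compound pinned in; 16 hr, 37 °C, 5% CO2; ONE-Glo, 30 min RT; luminescence on CCD imager.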
# FLuc modulator – inhibits or activates purified firefly luciferase, miR-21 counter-screen | P08659 | purified FLuc, Km substrates, luminescence inhibition | Potency, µM (doses to about 57.5 µM), actives largely listed as inhibitors | 360,000 tested, 6.9% active; further: nearly all actives have a fitted effect of over 55% in size
# Target sequence (P08659 whole entry, looked up): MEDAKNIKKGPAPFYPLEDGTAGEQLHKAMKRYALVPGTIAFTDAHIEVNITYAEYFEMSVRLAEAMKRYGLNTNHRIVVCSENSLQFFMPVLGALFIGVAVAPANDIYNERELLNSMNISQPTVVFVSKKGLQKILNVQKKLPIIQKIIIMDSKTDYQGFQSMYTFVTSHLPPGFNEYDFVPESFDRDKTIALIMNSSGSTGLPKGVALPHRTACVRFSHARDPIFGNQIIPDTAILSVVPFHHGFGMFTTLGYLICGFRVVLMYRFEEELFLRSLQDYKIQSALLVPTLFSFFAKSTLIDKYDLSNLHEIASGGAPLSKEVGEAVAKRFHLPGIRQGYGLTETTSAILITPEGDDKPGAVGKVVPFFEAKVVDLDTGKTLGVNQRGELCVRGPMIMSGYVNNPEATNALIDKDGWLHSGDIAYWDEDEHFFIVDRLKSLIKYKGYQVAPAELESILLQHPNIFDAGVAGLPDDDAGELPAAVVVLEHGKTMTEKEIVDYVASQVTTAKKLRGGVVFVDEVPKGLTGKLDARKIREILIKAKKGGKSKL
#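 Purified P. pyralis luciferase, 10 nM final, with Km-level 10 uM D-luciferin and 10 uM ATP in 50 mM Tris acetate pH 7.5, 10 mM Mg acetate, 0.01% Tween-20, 0.05% BSA; 6-point qHTS titration about 60 µM downward; luminescence read.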
# SMN2 splice up – SMN2 splice variant enhancement. HEK293 SMN2-luciferase splicing reporter, luminescence, 30-36 h. Potency, µM (series often up to 46.1 µM), most hits filed as activators. 210,000 tested, 2.8% active. AID 1458; further: nearly all actives have a fitted effect of over 55% in size
#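 qHTS luciferase splicing reporter: luminescence rises when SMN2 exon 7 is included in transfected HEK293 cells. Compound exposure lasted 30-36 h at 37C, with 4.5 mM final sodium butyrate as control, followed by a ONE-Glo read.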
# Numbers stand for hits; i = inactive; ? = inconclusive; nt = no result shown; [ ] = remark or other dose. The call rests on the fitted dose curve; in most records, active means well fitted curve in the direction sought with a large enough effect; inconclusive means small, poorly fitted or top-dose-only effect, or another doubt; inactive means no such curve, though single readings can be large; an effect the other way counts as inactive or inconclusive.
SMILES,NPC1 prom act,Rab9 promoter act,ELG1 repair inh,ELG1 genotox,FLuc modulator,SMN2 splice up
CCOC(=O)N1CCC(N2Cc3cccc(C(=O)Nc4ccc(OCC)cc4)c3C2=O)CC1,i,i,?,i,12µM,nt
Cc1ccc2c(c1)Cc1nc3ccccc3nc1-2,i,?,?,i,1.1µM,?
Cc1cc2cc(CCNC(=O)c3cccc([N+](=O)[O-])c3)c(=O)[nH]c2cc1C,i,i,23µM,i,i,i
O=C(Nc1ccccc1)N1CCN(c2cccc(C(F)(F)F)c2)CC1,i,i,?,i,i,i
CCN(CC)CCN(Cc1cc2ccc(C)cc2[nH]c1=O)C(=S)Nc1ccccc1C(=O)OC,i,i,i,i,i,nt
CCCCOC(=O)c1ccc(NC(=O)c2cc3c(=O)n4cccc(C)c4nc3n2C)cc1,nt,nt,nt,nt,i,nt
Cc1ccc2c(COC(=O)CNC(=O)c3ccccc3)cc(=O)oc2c1,i,i,?,i,19µM,i
Cc1ccc(NC(=O)c2ccc(-n3c(C)nnc3C)cc2)cc1F,nt,nt,nt,nt,i,nt
Cc1ccc(Cl)cc1-n1ncc2c(NC3CCCCC3)ncnc21,nt,nt,nt,nt,i,nt
CN=C1S/C(=C\c2ccc(N3CCCC3)c(F)c2)C(=O)N1C,i,?,?,?,4.8µM,?
Cc1ccc(N(Cc2ccccc2)C(=O)c2cc(S(=O)(=O)N3CCOCC3)ccc2F)cc1,i,i,i,i,19µM,nt
CCOc1ccc(OCc2ccc(C(=O)N/N=C(\C)c3ccccn3)cc2)cc1,i,i,?,?,12µM,i
COc1ccccc1COc1ccc2c(C)c(CCC(=O)O)c(=O)oc2c1C,i,i,i,i,24µM,nt
O=C(Nc1ccc(-c2ccc([N+](=O)[O-])cc2)cc1)c1ccccc1F,i,i,?,i,i,?
CC(C)(C)C(=O)Cn1c(=O)n(-c2ccccc2)c(=O)c2c3c(sc21)CCC3,nt,nt,nt,nt,i,i
Cc1ccc2oc(-c3ccc(C)c(NC(=O)/C=C/c4ccco4)c3)nc2c1,nt,nt,nt,nt,12µM,?
COc1c(OC(C)=O)ccc(/C=C/c2ccc3cccc(OCc4ccccc4)c3n2)c1[N+](=O)[O-],?,?,?,i,1.5µM,i[1.84 µM]
CCCCN(CCCC)CCNC(=O)c1cc(=O)[nH]c2ccc(S(=O)(=O)N3CCCCCC3)cc12,nt,nt,nt,nt,i,nt
COc1ccccc1C(=O)Nc1nc2ccc(S(C)(=O)=O)cc2s1,i,?,i,i,?,i
COc1ccc(/C=C\c2onc(C)c2S(=O)(=O)N2CCC(C(=O)NCCC(C)C)CC2)cc1,i,6.31µM,i,i,i,i
Cc1ccc2c(CC(=O)N(Cc3ccc(Cl)cc3)Cc3ccco3)coc2c1,nt,nt,nt,nt,i,i
C(=N\Nc1ccccc1)/c1nc2ccccc2s1,3.55µM,0.794µM,?,?,1.51µM,nt
O=C(Cc1ccccc1)Nc1ccc(NC(=O)C2CC2)nc1,i,i,i,i,i,i
Cc1cc(C)nc(NS(=O)(=O)c2ccc(N/C=C/C(=O)c3ccc(Cl)cc3)cc2)n1,i,i,?,i,i,i
Cc1ccc(CNC(=O)C2CCN(S(=O)(=O)c3c(C)noc3/C=C/c3ccccc3F)CC2)o1,nt,nt,nt,nt,i,nt
SMILES,NPC1 prom act,Rab9 promoter act,ELG1 repair inh,ELG1 genotox,FLuc modulator,SMN2 splice up
COc1ccc(C(=O)C23CC4CC(C2)CC(C(=O)c2ccc(OC)cc2)(C4)C3)cc1,i,i,5.8µM,i,i,i
CCN(CC)S(=O)(=O)c1cc(-c2ccc(=O)n(C(C)C(=O)Nc3cccc(C#N)c3)n2)ccc1C (stereo not given),nt,nt,nt,nt,i,nt
O=C(N/N=C/c1ccccc1F)NC12CC3CC(CC(C3)C1)C2,?,i[1.84 µM],?,i,?,nt
O=C(NC1CCCC1)c1cc(-c2ccc(Cl)cc2Cl)on1,1µM,3.5µM,?,1.3µM,0.85µM,nt
Cc1ccc(Nc2c3c(nc4nncn24)CCC3)c(C)c1,nt,nt,nt,nt,i,i
CCc1ccc(/C=C2\SC(=S)N(CCC(=O)Nc3cc(C)on3)C2=O)cc1,i,i,i,i,17µM,nt
COc1cc2cc(CN(CCc3cccc(C)c3)C(=S)NCCCN(C)C)c(=O)[nH]c2cc1OC,i,i,i,i,i,i[1.84 µM]
Cc1noc(NS(=O)(=O)c2ccc(NC(=O)COc3ccccc3Br)cc2)c1C,nt,nt,nt,nt,?,i
O=C(/C=C/c1ccccc1Cl)Nc1ccncc1,?,2.8µM,?,i,4.3µM,i
CC(C)(C)c1ccc(OCC(=O)N/N=C/c2ccc(N3CCOCC3)cc2)cc1,i,i,i,i,5.36µM,i
COc1cccc(CNC(=O)Cn2c(=O)n3nc(-c4cccc(C)c4)nc3c3ccccc32)c1,nt,nt,nt,nt,i,nt
COc1ccc(OC)c2c1C(=O)C(Cl)=C(Cl)C2=O,i,i,20.6µM,i,?,nt
CC(C)OCCCNC(=O)CN1C(=O)COc2ccc(S(=O)(=O)N3CCOCC3)cc21,nt,nt,nt,nt,i,i
COc1cc(/C=C2/C(=O)ON=C2c2ccccc2)ccc1O,i,i,?,i,19µM,i
